Experimental data taken from PubChem BioAssay (EPA / NIEHS).
Several values for one entry are separate records, joined by “and”; a condition that tells them apart may be missing. Identical values can stand only once. Activity calls are given as the source filed them. How the source made its calls: active means hit-call score of the fitted dose curve at least 0.9, where 1 is the maximum; inactive means score below 0.9.

The compounds below were run on Collagen III, COL3A1 (gene 1281) (assay: BSK_MyoF_CollagenIII: BioMAP Diversity Plus: MyoF Assay for Collagen III Biomarker Activity (AID 2284239)). Conditions: primary human lung fibroblasts.
Method: BSK_MyoF is a cell-based, multiplexed-readout assay that uses lung fibroblasts, […], with measurements taken at 24 hours after chemical dosing in a microplate: 96-well plate.BSK_MyoF_CollagenIII is an assay component measured in the BSK_MyoF assay. It measures Collagen III antibody related to regulation of gene expression using ELISA technology.Data from the assay component BSK_MyoF_CollagenIII was analyzed at the endpoint, BSK_MyoF_CollagenIII, in the positive analysis fitting direction relative to DMSO as the negative control and baseline of activity. Using a type of binding reporter, gain or loss-of-signal activity can be used to understand protein changes. To generalize the intended target to other relatable targets, this assay endpoint is annotated to the 'cell adhesion molecules' intended target family, where the subfamily is 'collagen'.
The levels of cell surface (or secreted, indicated by the prefix "s") biomarker endpoints were measured by ELISA. Overt cytotoxicity to cells in confluent adherent cultures (all systems other than the BT system) was assessed by measuring total protein levels using sulforhodamine B (SRB) staining in parallel cultures at the time of biomarker measurements, indicated as SRB endpoints. For proliferation assays for adherent cell types, individual cell types are cultured at sub-confluence and relative cell numbers quantified by SRB staining at time points optimized for each system (48 h: 3C and CASM3C systems; 72 h: BT and HDF3CGF systems; 96 h: SAg system). SRB was performed by staining cells with 0.1% SRB after fixation with 10% TCA and reading wells at 560 nm.Viability and proliferation of PBMC (T cells) was quantified by Alamar Blue reduction for the SAg and BT systems. For PBMC viability (referred to as PBMC Cytotoxicity within the assay endpoint names), cells were plated (75,000/well in a 96-well plate) and then chemical samples added for 1 h before addition of activators, SEB and TSST-1 (20 ng/mL final concentration each). Cells were incubated for 90 h. Then, Alamar Blue (20 uL/well) (Invitrogen, Cat DAL1100) was added for 6 h, and the plates were read with a fluorescence microplate reader at 546/580 nm (excitation/emission). For PBMC proliferation, cells were plated and activated as above but incubated for only 16 h prior to addition of Alamar Blue. Plates were read after 6 h.

| Compound | outcome | AC50 |
| --- | --- | --- |
| CCN(CC)c1ccc(C=O)c(O)c1 | inactive | – |
| FC(F)(F)C(F)(F)C(F)(F)C(F)(F)C(F)(F)C(F)(F)CC[Si](Cl)(Cl)Cl | inactive | – |
| Cc1cc(C)c(O)c(C(C)(C)C)c1 | – | 30.5 µM (active) |
| CC(C)(C)c1cc(CCC(=O)NCCCCCCNC(=O)CCc2cc(C(C)(C)C)c(O)c(C(C)(C)C)c2)cc(C(C)(C)C)c1O | inactive | – |
| CC(C)CCCC(C)CCO (stereo not given) | – | 35.3 µM (active) |
| O=C(O)C(F)(F)C(F)(F)C(F)(F)C(F)(F)C(F)(F)C(F)(F)C(F)F | inactive | – |
| C=C(C)C(=O)OCC(F)(F)C(F)(F)C(F)(F)C(F)F | inactive | – |
| NC(=O)C(F)(F)C(F)(F)C(F)(F)C(F)(F)C(F)(F)C(F)(F)C(F)(F)F | inactive | – |
| Cc1cnccn1 | inactive | – |
| FC(F)(F)C(F)(F)C(F)(F)CC1CO1 (stereo not given) | inactive | – |
| O=S(=O)(OCC(F)(F)F)C(F)(F)C(F)(F)C(F)(F)C(F)(F)F | inactive | – |
| O=C(O)C(F)(F)C(F)(F)C(F)(F)OC(F)(C(F)(F)F)C(F)(F)F | inactive | – |
| O=C(O)C(F)(F)OC(F)(F)C(F)(F)OC(F)(F)C(F)(F)OC(F)(F)F | inactive | – |
| CNS(=O)(=O)C(F)(F)C(F)(F)C(F)(F)C(F)(F)C(F)(F)C(F)(F)C(F)(F)C(F)(F)F | inactive | – |
| C=CC(=O)OCCC(F)(F)C(F)(F)C(F)(F)C(F)(F)F | inactive | – |
| C=CC(=O)OCC(F)(F)C(F)(F)C(F)(F)COC(=O)C=C | – | 13.9 µM (active) and 14.7 µM (active) |
| Cc1ccc(O)c(-n2nc3ccccc3n2)c1 | inactive | – |
| CCOC(C=C(C)CCC=C(C)C)OCC | – | 20 µM (active) |
| O=C(F)C1(F)C(F)(F)C(F)(F)C(F)(F)C(F)(F)C1(F)F | inactive | – |
| O=C1c2c(O)ccc(Nc3ccc(CCO)cc3)c2C(=O)c2c([N+](=O)[O-])ccc(O)c21 | – | 30.2 µM (active) |

| Compound | outcome | AC50 |
| --- | --- | --- |
| O=C(O)C(F)(F)C(F)(F)C(F)(F)C(=O)O | inactive | – |
| CCN(CC)c1ccc2c(c1)Oc1cc(N(CC)CC)ccc1C21OC(=O)c2ccccc21 | inactive | – |
| Nc1cc([N+](=O)[O-])cc(Cl)c1O | inactive | – |
| NS(=O)(=O)C(F)(F)C(F)(F)C(F)(F)C(F)(F)C(F)(F)C(F)(F)F | inactive | – |
| CCN(CC)c1ccc(C=O)cc1 | inactive | – |
| O=C=Nc1cccc2c(N=C=O)cccc12 | inactive | – |
| O=S(=O)(Cl)C(F)(F)C(F)(F)C(F)(F)C(F)(F)C(F)(F)C(F)(F)C(F)(F)C(F)(F)F | – | 30 µM (active) and 41.1 µM (active) |
| Cc1cc(O)c(C(C)(C)C)cc1C(C)(C)C | – | 5.41 µM (active) |
| CCN(CCO)S(=O)(=O)C(F)(F)C(F)(F)C(F)(F)C(F)(F)C(F)(F)C(F)(F)C(F)(F)C(F)(F)F | – | 18.9 µM (active) and 23.2 µM (active) |
| O=C(O)C(F)(F)C(F)(F)C(F)(F)OC(F)(F)F | inactive | – |
| NCC(F)(F)C(F)(F)C(F)(F)C(F)(F)C(F)(F)C(F)(F)C(F)(F)C(F)(F)F | inactive | – |
| O=C(Cl)C(F)(F)C(F)(F)C(F)(F)C(F)(F)C(F)(F)C(F)(F)C(F)(F)F | inactive | – |
| C=CC(=O)OCC(F)(F)C(F)(F)C(F)(F)C(F)(F)C(F)(F)C(F)(F)C(F)(F)C(F)F | inactive | – |
| O=C(O)CCC(F)(F)C(F)(F)C(F)(F)F | inactive | – |
| CN(C(=O)C(F)(F)C(F)(F)C(F)(F)F)[Si](C)(C)C | inactive | – |
| C[Si](Cl)(Cl)CCC(F)(F)C(F)(F)C(F)(F)C(F)(F)C(F)(F)C(F)(F)F | inactive | – |
| FC(F)(F)C(F)(F)C(F)(F)C(F)(F)C(F)(F)C(F)(F)C(F)(F)CCI | inactive | – |
| OCC(F)(F)C(F)(F)C(F)(F)C(F)(F)C(F)(F)C(F)(F)CO | inactive | – |
| Brc1nc2ccccc2s1 | inactive | – |
| OCC(F)(F)C(F)(F)C(F)(F)C(F)(F)C(F)(F)C(F)(F)C(F)(F)C(F)(F)CO | – | 37.1 µM (active) and 45.7 µM (active) |
